Compound activity: PubChem BioAssay, National Center for Advancing Translational Sciences (NCATS)
Most compounds without a hit are left out; they make up all but 7.5% or so of the library.
Rab9 prom act = activates the Rab9 promoter; Huh7 Rab9 promoter-luciferase reporter, luminescence, 24 h; Potency, µM (top dose mostly 9.22 µM), without a hit: at the top dose activation, negative = inhibition, hits mostly activators; 320,000 compounds, 2.8% hits; AID 485297; further: % of control where 0% means no effect; nearly all actives have a fitted effect of over 60% in size
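Steps: seed 1500 Huh7 Rab9-luc cells per well, rest 2 h at 37 °C; add compound in DMSO; incubate 24 h; add luciferase reagent, 10 min ambient; read luminescence.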
ELG1 genotoxic = genotoxicity induction in ELG1-luciferase HEK293T cells; AID 504466; Potency, µM (series often up to 46 µM), without a hit: at the highest dose activity change, positive = activation, actives largely listed as activators; HEK293T ELG1-luciferase reporter, luminescence, 16 h; 330,000 compounds, 1.3% hits; further: % of control where 0% means no effect; nearly all actives have a fitted effect of over 60% in size
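Cells (2,000/well) expressing the ELG1-luciferase fusion are dosed by pin tool and kept 16 hr at 37 °C, 5% CO2. Signal comes from ONE-Glo luciferase reagent after 30 min at room temperature.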
SMN2 splice up = increases expression of the SMN2 splice variant; HEK293 SMN2-luciferase splicing reporter, luminescence, 30-36 h; 210,000 compounds, 2.8% hits; Potency, µM (titrated, usually from 46.1 µM), for the others: at the top dose activity change, positive = activation, actives largely listed as activators; further: % of control where 0% means no effect; nearly all actives have a fitted effect of over 55% in size
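qHTS luciferase splicing reporter: luminescence rises when SMN2 exon 7 is included in transfected HEK293 cells. Compound exposure lasted 30-36 h at 37C, with 4.5 mM final sodium butyrate as control, followed by a ONE-Glo read.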
FLuc modulator = counter-screen for miR-21 project: firefly luciferase inhibitors or activators; P08659; Potency, µM (series often up to 57.5 µM), for the others: at the highest dose activity change, negative = inhibition, most hits filed as inhibitors; AID 588342; purified FLuc, Km substrates, luminescence inhibition; 360,000 compounds, 6.9% hits;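 further: plate controls were vehicle for no effect and reference inhibitor for full effect; nearly all actives have a fitted effect of over 55% in size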
Target sequence (P08659 whole entry, looked up): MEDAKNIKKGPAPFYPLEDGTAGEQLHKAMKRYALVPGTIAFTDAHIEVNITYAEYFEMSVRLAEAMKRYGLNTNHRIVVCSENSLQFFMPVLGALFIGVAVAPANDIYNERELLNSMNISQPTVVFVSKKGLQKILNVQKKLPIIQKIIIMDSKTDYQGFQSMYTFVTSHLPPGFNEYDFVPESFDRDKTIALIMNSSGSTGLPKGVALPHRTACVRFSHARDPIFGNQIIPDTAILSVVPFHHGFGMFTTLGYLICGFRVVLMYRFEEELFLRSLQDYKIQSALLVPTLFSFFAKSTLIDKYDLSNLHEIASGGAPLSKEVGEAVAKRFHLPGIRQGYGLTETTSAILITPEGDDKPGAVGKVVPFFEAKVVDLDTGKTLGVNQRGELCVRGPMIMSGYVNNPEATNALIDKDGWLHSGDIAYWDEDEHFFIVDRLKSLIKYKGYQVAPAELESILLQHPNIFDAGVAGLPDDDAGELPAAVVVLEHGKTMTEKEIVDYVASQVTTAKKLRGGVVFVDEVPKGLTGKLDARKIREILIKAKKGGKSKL
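Biochemical qHTS of compounds, final roughly 60 µM downward over six points, against 10 nM purified firefly luciferase using Km concentrations of substrates (10 uM D-luciferin, 10 uM ATP) in Tris acetate pH 7.5 buffer; luminescence output.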
Luc counter = blocks Kinase-Glo luciferase, a counter-screen artifact. 200,000 compounds, 0.28% hits. AID 1379. Kinase-Glo luciferase, ATP luminescence, 8 min. Potency, µM (series often up to 38.3 µM), without a hit: at the highest dose activity change, negative = inhibition, most hits filed as inhibitors; further: on the % scale 0 is the no-effect control and ±100 the full control effect; nearly all actives have a fitted effect of over 60% in size
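Inhibition of Kinase-Glo luciferase light generation was assessed at 10 uM ATP in pH 7.2 imidazole buffer, with luminescence measured after eight minutes at ambient temperature.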
NPC1 prom act = NPC1 promoter activation; Huh7 NPC1 promoter luciferase reporter, 24 h; Potency, µM (titrated, usually from 9.22 µM), without a hit: top-dose activation, hits mostly activators; 320,000 compounds, 2.4% hits; AID 485313; further: % of control where 0% means no effect; nearly all actives have a fitted effect of over 60% in size
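Quantitative HTS used a cell-based reporter: Huh7 cells stably bearing the NPC1 promoter upstream of luciferase were treated with compounds for 24 h, and promoter activation was read as luminescence.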
* marks the source's active call; other numbers are inactive results; ? = inconclusive; · = no result given; [ ] = another dose, or the depositor's remark. The call rests on the fitted dose curve; in most records, active means well fitted curve in the direction sought with a large enough effect; inconclusive means small, poorly fitted or top-dose-only effect, or another doubt; inactive means no such curve, though single readings can be large; an effect the other way counts as inactive or inconclusive. Potency means the concentration at half of the fitted maximal effect.

SMILES | Rab9 prom act | ELG1 genotoxic | SMN2 splice up | FLuc modulator | Luc counter | NPC1 prom act
COc1ccccc1-c1nnc(SCCOc2ccccc2C)o1 | · | · | · | -19% | · | ·
COc1cccc(NC(=O)CSc2nnc(COc3ccc4c(c3)CCCC4)o2)c1 | 1% | -1% | 1% | 21µM* | -2% | 12%
CCC(C)(C)C1CCc2c(sc(NC(=O)c3ccccc3C(=O)O)c2C#N)C1 (stereo not given) | 1% | -7% | · | 11µM* | · | -3%
COc1ccccc1-c1nnc(NC(=O)CSc2nncn2C)s1 | ? | 6% | 11µM* | 0.76µM* | -2% | ?
CCC(=O)Nc1cccc(-c2cc3ccccc3oc2=O)c1 | ? | ? | -37% | 12µM* | 0% | ?
COc1ccc([N+](=O)[O-])cc1NC(=O)CCSCCc1ccccn1 | 3% | -6% | -12% | 0% | -1% | 1%
CC(=O)N(C)c1ccc(NC(=O)/C=C/c2ccccc2Cl)cc1 | ? | ? | 29% | 6µM* | -7% | 29%
COc1ccc(C(=O)Nc2nc3ccccc3c(=O)[nH]2)cc1 | 0.4µM* | ? | 13µM* | 2.7µM* | -11% | 0.71µM*
Cc1ccnc(NC(=O)C2COc3ccccc3O2)c1 (stereo not given) | 3.5µM* | ? | ? | 9.5µM* | -9% | 2.8µM*
O=C(c1cccs1)c1coc2ccc(O)cc12 | 16% | ? | -7% | ? | -17% | -1%
CCOc1ccc2nc(NC(=O)c3nc(SCc4ccccc4F)ncc3Cl)sc2c1 | · | · | 3% | 4% | · | ·
COc1cc(OC)cc(C(=O)NCC2CCCN(C(=O)c3csc(C(C)C)n3)C2)c1 (stereo not given) | -1% | 3% | · | -4% | · | 1%
CCn1c(NC(=O)c2ccc(F)cc2)c2ccccc2nc1=O | 0% | 0% | -1% | 5% | 2% | -5%
C=CCn1cccc(C(=O)Nc2ccc(OC)cc2)c1=O | ? | 12% | · | ? | -14% | ?
CCCCCOC(=O)c1ccc(OC(=O)c2sc3ncn(Cc4cccc(F)c4)c(=O)c3c2C)cc1 | · | · | · | -1% | · | ·
Cc1cc(C)c(S(=O)(=O)N2CCOC2CNC(=O)C(=O)NCCCN2CCOCC2)c(C)c1 (stereo not given) | 1.4µM* | ? | · | 8.5µM* | · | 2.5µM*
CN(C)c1ccc(/C=N/N=C2/NC(=O)/C(=C/c3ccc([N+](=O)[O-])cc3)S2)cc1 | ? | 5% | 28% | 0.11µM* | -3% | ?
CC(=O)Nc1cccc(-c2cn3cccnc3n2)c1 | · | · | · | -2% | · | ·
CCN1C(=O)C(C)S/C1=N\S(=O)(=O)c1ccc(Cl)s1 (stereo not given) | 4% | 1% | -9% | -1% | -5% | 0%
N/N=C1/c2ccccc2N[C@H]1OC(=O)Nc1cccc(Cl)c1 | · | · | -8%[9.22 µM] | · | -1%[7.66 µM] | ·
O=C1CN(C(=O)c2ccc(S(=O)(=O)N3CCCCC3)cc2)C(c2ccc(F)cc2)c2cc(Br)ccc2N1 (stereo not given) | · | · | -1% | -5% | · | ·
COc1ccc(C(=O)/C=C/c2ccccc2)cc1 | · | · | 21% | · | -26% | ·
Cc1ccc(CNC(=O)COC(=O)c2cc3c(s2)CCC(C)C3)cc1 (stereo not given) | -4% | 2% | · | 10% | · | -2%
O=C(O)c1cc([N+](=O)[O-])ccc1N1CCCCC1 | 1% | 0% | -1% | -1% | 8% | -1%
O=C(Nc1ccccc1F)Nc1ccc([N+](=O)[O-])cc1Cl | 4µM* | 4% | · | ? | · | ?
SMILES | Rab9 prom act | ELG1 genotoxic | SMN2 splice up | FLuc modulator | Luc counter | NPC1 prom act
O=C(CCOc1ccccc1)Nc1ccc(Br)cc1 | 3.2µM* | 17% | · | ? | · | ?
Brc1ccc(Cn2c(-c3ccc(Br)o3)nc3ccccc32)o1 | 11% | 5% | 19% | 19µM* | 0% | 13%
COC(=O)c1sccc1S(=O)(=O)N(CC(=O)NCc1ccc(F)cc1)c1ccc(Cl)cc1 | · | · | · | -12% | · | ·
Cc1ccc(-c2cc(C(=O)N3CCC(C)CC3)c3ccccc3n2)cc1 | 7% | -5% | · | 4.3µM* | · | 3%
CCCn1c(SCC(=O)NC2CC2)nnc1-c1cccs1 | 25% | 7% | · | 2% | · | 5%
N#Cc1ccc(Cn2ccnc2C(=O)Nc2ccccc2)cc1 | 6% | 8% | -7% | ? | -7% | 4%
COc1ccc2c(c1)c(=O)oc1c(C)c(OC(C)C(=O)NCC3CCC(C(=O)O)CC3)ccc12 (stereo not given) | 5% | 9% | · | 15µM* | · | 8%
CCOC(=O)c1cc2c(=O)c3ccccc3oc2nc1C | ? | 9.2µM* | · | 6µM* | · | 22%
CCc1c(C)sc2c1CCN(Cc1ccccc1F)C2c1ccccc1 (stereo not given) | · | · | · | -1% | · | ·
C[C@@H](CC(=O)O)[C@@H](N)C(=O)O | · | · | 14% | · | -2% | ·
N/C(Cc1ccc(Cl)cc1Cl)=N\OC(=O)Cc1ccccc1 | -3% | 0% | 8% | 15µM* | 5% | -1%
CCOc1ccc(NS(=O)(=O)c2ccc(C(=O)N(C)C)s2)cc1 | · | · | · | 1% | · | ·
COc1ccc(C(=O)Nc2nnc(SCc3cc(=O)c4cccc(F)c4[nH]3)s2)cc1 | · | · | · | 21µM* | · | ·
O=C(Cn1nnc(-c2cccc(C(F)(F)F)c2)n1)NCc1ccc(F)cc1 | · | · | -7% | -1% | · | ·
CC1CCN(c2nc3ccc(C(=O)NC(C)C)cc3s2)CC1 | · | · | 0.79µM* | 1.7µM* | · | ·
O=C(Nc1cccnc1Cl)c1cc2ccccc2o1 | 1.3µM* | 9.2µM* | · | 5.4µM* | · | 1.6µM*
O=C(COc1ccccc1Cl)Nc1cccc(S(=O)(=O)NC2=NCCCCC2)c1 | -2% | -4% | · | 19µM* | · | -2%
COc1ccc(C(=O)Nc2cccc(OC(=O)c3ccc(C)c(C)c3)c2)cc1 | 24% | 10% | ? | 11µM* | 4% | ?
Cc1ccc(C(=O)NNC(=O)C2CCN(c3nccc(C)n3)CC2)cc1 | -4% | 0% | 1% | -1% | -2% | 2%
Cc1cc(N)c2cc(NC(=O)/C=C/c3ccccc3Cl)ccc2n1 | -20% | 5% | · | 13µM* | · | -8%
COc1cccc(CNC(=O)Cn2nc(N3CCN(c4ccccc4OC)CC3)ccc2=O)c1 | · | · | · | -3% | · | ·
